Source: PubChem
Compounds with a hit are over-represented: about 6% of the library has one in this group of screens.
D1 ag = agonists of human D1 dopamine receptor; HEK293 T-REx D1 cells, calcium flux, agonist mode; activation, % at 2 µM; 360,000 tested, 1% active; AID 504660; in the data active = activation above about 30%; also: 0% is about no effect
Target sequence (P21728 whole entry, looked up): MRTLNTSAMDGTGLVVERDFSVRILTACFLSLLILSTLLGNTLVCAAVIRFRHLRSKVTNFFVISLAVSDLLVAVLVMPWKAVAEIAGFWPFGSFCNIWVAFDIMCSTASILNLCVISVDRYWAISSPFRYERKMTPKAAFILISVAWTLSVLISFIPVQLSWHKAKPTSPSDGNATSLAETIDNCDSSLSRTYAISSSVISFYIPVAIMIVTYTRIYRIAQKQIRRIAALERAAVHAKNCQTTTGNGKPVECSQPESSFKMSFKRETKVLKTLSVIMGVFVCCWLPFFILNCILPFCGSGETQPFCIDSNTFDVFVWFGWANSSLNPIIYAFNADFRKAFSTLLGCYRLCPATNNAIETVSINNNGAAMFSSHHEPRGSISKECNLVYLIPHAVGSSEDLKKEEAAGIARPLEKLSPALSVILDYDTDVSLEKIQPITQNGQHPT
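Agonism was scored from calcium flux recorded over 180 s (1 read/s) after pintool compound addition, following a 10-cycle baseline. Cells were inducible force-coupled HEK293 TREx D1, plated overnight at 30 C and loaded with no-wash calcium dye.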
D1 potentiator = human D1 dopamine receptor positive modulation | potentiation, % at 10 µM | 360,000 tested, 0.036% active | HEK293 TREx D1 cells, calcium flux, dopamine EC20 potentiation; in the data active = potentiation above about 30%; also: 0% is about no effect
D1 antagonist = blocks dopamine activation of the human D1 receptor; 360,000 tested, 3.2% active; P21728; activity change, negative = inhibition, % at 10 µM; HEK293 TREx D1 cells, calcium flux, dopamine EC80; stronger effect = lower value; in the data active = activity change below about -30%; also: % is scaled to controls: 0 for no effect and ±100 for the full control effect
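Calcium flux readout: force-coupled, inducible Hek293 Trex D1 line, cells induced overnight at 30 C with tetracycline, dye-loaded 30–90 min at RT. Antagonism scored against EC80 dopamine challenge given 180 s after compound.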
DRD3 agonist = D3 dopamine receptor (human) agonism; AID 652048; 410,000 tested, 0.58% active; P35462; max activation, %; D3R DiscoveRx beta-arrestin cells, luminescence, 90 min; in the data active = max activation above about 30%; also: 0% is about no effect
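Cells at 1500/well, incubated overnight, then treated with pinned compounds (dopamine as control) for 90 min at 37 degrees C. DiscoveRx reagent added for 30 - 60 minutes at room temperature; luminescence read.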
D3 antag = D3 dopamine receptor (human) antagonism; 360,000 tested, 2.5% active; D3R cells, DiscoveRx beta-arrestin luminescence, antagonist mode; stronger effect = lower value; AID 652054; max response, negative = inhibition, %; in the data active = max response below about -50%; also: % is scaled to controls: 0 for no effect and ±100 for the full control effect
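Cells plated overnight at 1500 cells/well, then exposed to library compounds with dopamine controls for 90 minutes at 37 degrees C. DiscoveRx reagent added for 30–60 minutes at room temperature; luminescence read, quantitative HTS format.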
* = called active by the depositor; ! = not active in a repeat.

Screening CCOc1ccccc1N1CCN(C(=O)Nc2ccc(Cl)c(Cl)c2)CC1 returned D1 ag 1.5, D1 potentiator 1.5 and D1 antagonist -35.7*.
Screening Cc1ccc(NC(=O)CCCn2c(=O)c3cccn3c3ccccc32)c(C)c1 returned D1 ag -1.6, D1 potentiator -0.4, D1 antagonist -14.2 and DRD3 agonist 9.5.
Nc1nc(N)c(-c2ccccc2)s1 was read as DRD3 agonist 5.4.
`CC(C)Oc1ccccc1-c1nc(SCC(=O)c2ccc(F)cc2)n[nH]1` gave D1 ag -0.2, D1 potentiator 1.9, D1 antagonist 12.7 and DRD3 agonist -14.2.
`O=C(NCCCN1CCN(c2ccc(F)cc2)CC1)c1ccc2nc(CCc3ccccc3)oc2c1` gave D1 ag 15.1, D1 potentiator -4.8, D1 antagonist -3.3 and DRD3 agonist -1.1.
`Cc1[nH]c2c(Cl)cccc2c(=O)c1CN1CCCCCC1` gave D1 ag 4.4, D1 potentiator 0.5, D1 antagonist -6.3, DRD3 agonist -14.5 and D3 antag -89.8*.
Screening CN(CC(=O)Nc1ccc(F)cc1)C(=O)CCc1nc2ccccc2c(=O)[nH]1 returned D1 ag 5.5, D1 potentiator 0.8, D1 antagonist -5.2, DRD3 agonist -16.5 and D3 antag -54.3*.
Cn1nccc1C(=O)NC1CCN(Cc2ccccc2)CC1 was read as D1 ag 1.5, D1 potentiator -4.8, D1 antagonist -20.3, DRD3 agonist -23.2 and D3 antag -79.7*.
`CN1CCN(c2ccc(NS(=O)(=O)c3ccc(Cl)cc3)cn2)CC1` gave D1 ag 6.0, D1 potentiator -1.0, D1 antagonist 1.4, DRD3 agonist -18.3 and D3 antag inconclusive.
For CN1CCc2c(sc3c2C(=O)NC(c2ccco2)N3)C1 (stereo not drawn) the results were D1 ag 7.9, D1 potentiator -4.3, D1 antagonist -6.7, DRD3 agonist -24.8 and D3 antag 17.4.
Screening CCC(=NCc1ccccc1)c1c(C(F)(F)F)[nH]n(-c2nc3ccccc3s2)c1=O returned D1 ag 1.0, D1 potentiator 0.3, D1 antagonist 11.8, DRD3 agonist -10.0 and D3 antag -60.2*.
Screening CCN(CC)c1ccc2nc3c(=O)n(C)c(=O)n(C)c3nc2c1 returned D1 ag 144.5*, D1 potentiator 2.5, D1 antagonist -17.9 and DRD3 agonist -2.0.
`Cc1ccc(CN2CCN(/N=C/c3ccc(O)c(O)c3)CC2)cc1` gave D1 ag 3.8, D1 potentiator -0.9, D1 antagonist 0.0, DRD3 agonist -12.8 and D3 antag -63.6*.
For CCN(CC)c1ccc(S(=O)(=O)N2CCOCC2)cc1NC(=O)CN1C(=O)NC2(CCCC2)C1=O the results were D1 ag 0.8, D1 potentiator -6.2, D1 antagonist -10.2, DRD3 agonist -10.0 and D3 antag -14.5.
For Oc1c(CN2CCOCC2)cc(CN2CCOCC2)c(O)c1CN1CCOCC1 the results were DRD3 agonist -1.4 and D3 antag 8.1.
`CCOC(=O)C1(CC2CC2)CCN(Cc2ccc(OC)cc2F)CC1` gave D1 ag 13.4, D1 potentiator -6.2, D1 antagonist 13.3, DRD3 agonist -18.0 and D3 antag -68.4*.
For Cc1ccc2c(c1)-c1c(cnn1CC(=O)O)CO2 the results were D1 ag 2.5, D1 potentiator -0.1, D1 antagonist -12.2, DRD3 agonist -3.7 and D3 antag 27.4.
Screening CCCCOCCCNC(=O)C[C@@H]1C[C@@]2(C(=O)OC)CC(C)(C)CC=C2N(Cc2ccc3c(c2)OCO3)C1=O returned DRD3 agonist -5.7 and D3 antag -23.1.
`CC(=O)NCCOc1ccc(C(=O)O)cc1` gave D1 ag 1.2, D1 potentiator 7.8, D1 antagonist 14.7, DRD3 agonist 9.4 and D3 antag -54.8*.
`CC1(C(=O)NCc2ccccc2Br)CCN1Cc1ccc(-c2ccccn2)cc1` (stereo not drawn) gave DRD3 agonist 1.0 and D3 antag 32.4.
`Cc1cc(OCC(O)CNC(C)c2ccccc2)ccc1C(C)C` (stereo not drawn) gave D1 ag 30.5*, D1 potentiator -0.3, D1 antagonist 48.0, DRD3 agonist 0.7 and D3 antag -0.9.
For O=C(Nc1nc(N2C(=O)c3ccccc3C2=O)n(-c2ccccc2)n1)c1ccc(F)cc1 the results were D1 ag 1.4, D1 potentiator 7.0, D1 antagonist -13.0, DRD3 agonist 11.9 and D3 antag -54.8*.
Screening C/C(=N\NC(=O)CSCc1ccc([N+](=O)[O-])cc1)c1ccccc1O returned D1 ag 3.5, D1 potentiator -12.3, D1 antagonist -86.7*, DRD3 agonist -53.3 and D3 antag inconclusive.
Screening CC(C)NC(=S)Nc1ccc(Oc2ccccc2)cc1 returned D1 ag 30.1*, D1 potentiator -10.2, D1 antagonist -28.7, DRD3 agonist -4.2 and D3 antag 0.0.
Cc1cccc(NC(=O)CCN2CCCC(C)C2)c1 (stereo not drawn) was read as D1 ag 1.6, D1 potentiator -9.3, D1 antagonist -72.0*, DRD3 agonist -5.0 and D3 antag -0.7.
Screening O=C(CCCn1c(=O)c2cccn2c2ccccc21)Nc1cccc(Cl)c1 returned D1 ag -0.3, D1 potentiator 0.3, D1 antagonist -32.1* and DRD3 agonist -13.2.
`CC(=O)c1ccc(OCc2cc(C(=O)N3CCC(Oc4ccccc4C)CC3)no2)cc1` gave D1 ag 26.0, D1 potentiator -6.0, D1 antagonist -52.5*, DRD3 agonist 4.7 and D3 antag 3.3.
For CCC(=O)NC1(C(F)(F)F)C(=O)Nc2c1c(=O)n(C)c(=O)n2C (stereo not drawn) the results were D1 ag 4.3, D1 potentiator -8.0, D1 antagonist -60.2*, DRD3 agonist -2.6 and D3 antag 13.9.
`CN1C(=O)/C(=C\c2cccc(OCc3ccccc3)c2)SC1=S` gave D1 ag 1.3, D1 potentiator -2.8, D1 antagonist -33.9*, DRD3 agonist -4.9 and D3 antag 10.3.
Screening Cc1ccc(S(=O)(=O)c2nnn(-c3cccc(F)c3)c2N)cc1 returned D1 ag 10.3, D1 potentiator -1.1, D1 antagonist -33.1*, DRD3 agonist 1.3 and D3 antag 3.3.
CC(C)CCNC(=O)c1cn(C)c2ccc(S(=O)(=O)N3CCOCC3)cc2c1=O was read as D1 ag -1.1, D1 potentiator 2.5, D1 antagonist -9.0 and DRD3 agonist 15.1.
CC(=O)Nc1ccc(Sc2ncccc2C(=O)Nc2cc(Cl)cc(Cl)c2)cn1 was read as D1 ag 24.5, D1 potentiator -5.2, D1 antagonist -19.0, DRD3 agonist -33.4 and D3 antag -52.0*.
